Compounds with a hit are over-represented: about 4.7% of the library has one in this group of screens.
D1 agonist = Allosteric Agonists of the Human D1 Dopamine Receptor: qHTS; D(1A) dopamine receptor (Homo sapiens), P21728; HEK293 T-REx D1 cells, calcium flux, agonist mode; activation, % at 2 µM; 1% of 360,000 active
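Inducible HEK293 T-REx D1 cells, force-coupled to calcium signalling, were plated at 4000 cells/well with tetracycline and held overnight at 30 C. After no-wash calcium dye loading, compound-evoked calcium rise over 180 s flagged agonists.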
D1 PAM = Potentiators of Human D1 Dopamine Receptor: qHTS | D(1A) dopamine receptor (Homo sapiens), P21728 | HEK293 TREx D1 cells, calcium flux, dopamine EC20 potentiation | potentiation, % at 10 µM | 0.036% of 360,000 active; in the data active means potentiation above about 30%
TRHR agonist = qHTS for Small Molecule Agonists and Allosteric Enhancers of Human TRH Receptor: Primary Screen for Agonists; AID 493084, 2011; TRHR cells, calcium flux fluo-8, FDSS agonist mode; Thyrotropin-releasing hormone receptor (Homo sapiens), P34981; 0.18% of 360,000 active; activation, % at 2 µM
Target sequence (P34981 whole entry, looked up): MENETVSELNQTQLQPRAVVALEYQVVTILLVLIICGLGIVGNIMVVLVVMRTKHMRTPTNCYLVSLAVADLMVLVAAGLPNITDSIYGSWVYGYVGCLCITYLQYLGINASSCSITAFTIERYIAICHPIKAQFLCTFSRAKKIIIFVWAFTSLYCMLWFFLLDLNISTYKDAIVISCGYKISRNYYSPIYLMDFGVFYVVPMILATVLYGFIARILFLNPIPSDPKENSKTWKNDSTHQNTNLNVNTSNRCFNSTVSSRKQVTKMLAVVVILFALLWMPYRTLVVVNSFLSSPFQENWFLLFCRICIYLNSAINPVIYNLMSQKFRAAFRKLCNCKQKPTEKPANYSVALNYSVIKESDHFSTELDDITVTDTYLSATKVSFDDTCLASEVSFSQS
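Steps: seed TRHR cells overnight; add fluo-8 no-wash Ca dye, RT 30 min–1.5 h; record 10 s baseline; pin-transfer compounds; monitor fluorescence 1 cycle/s for the agonist window. Calcium increases flag candidate agonists.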
TRHR enhancer = qHTS for Small Molecule Agonists and Allosteric Enhancers of Human TRH Receptor: Primary Screen for Enhancers | Thyrotropin-releasing hormone receptor (Homo sapiens), P34981 | 0.66% of 360,000 active | TRHR cells, fluo-8 calcium fluorescence, EC20 TRH enhancement | AID 493056, 2011 | enhancement, % at 2 µM; in the data active means enhancement above about 30%
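Enhancer read-out: after compound pinning and an initial kinetic agonist-mode read, an EC20 of TRH (10 nM final) was injected and fluo-8 calcium signal (Ex 480/Em 530) followed at 1 s/cycle for 100 cycles in TRHR-expressing cells.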
D1 antag = Antagonist of Human D 1 Dopamine Receptor: qHTS | HEK293 TREx D1 cells, calcium flux, dopamine EC80; stronger effect = lower value | 3.2% of 360,000 active | activity change, negative = inhibition, % at 10 µM | D(1A) dopamine receptor (Homo sapiens), P21728; in the data active means activity change below about -30%
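Kinetic fluorescence of a calcium dye serves as the read-out. D1-expressing Hek293 Trex cells, induced overnight at 30 C, are exposed to compound for 180 s before an EC80 dopamine addition, then read 180 s further.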
Hits are given with their value; i = inactive; nt = not tested or not shown; ! = repeats disagree. Unless noted, no stated cut-off is given here; in the data, active means activation above about 30%; inactive means the rest.

SMILES | D1 agonist | D1 PAM | TRHR agonist | TRHR enhancer | D1 antag
CCCSc1ncc(Cl)c(C(=O)N(Cc2ccc(N(C)C)cc2)C2CCS(=O)(=O)C2)n1 (stereo not drawn) | i | i | i | i | i
CC1=C(C(N)=O)C(c2ccccc2Br)n2ncnc2N1 (stereo not drawn) | i | i | i | i | i
COc1cc(CCC(C)NCc2ccccc2)ccc1O (stereo not drawn) | i | i | i | i | i
Cc1nc(NC(=O)c2ccccc2)sc1C1(C)CC(c2c(Cl)cccc2Cl)=NO1 (stereo not drawn) | i | i | i | i | -35.5
CC(C)(C)OC(=O)N1CCC(c2c(C(=O)N3CCN(c4ccccc4)CC3)cnn2-c2ccccc2)CC1 | i | i | i | i | i
S=C(NCCCN1CCOCC1)N1CCN(c2nc(-c3ccccc3)cs2)CC1 | 88 | i | i | i | i
COC(=O)CCCCCCCCCCN1CCCCC1 | i | i | i | i | i
Cc1nc2c(-c3ccccc3)c(C)nn2c(C)c1CCC(=O)NCc1ccco1 | i | i | i | i | -43
Cc1cc2oc(C(=O)Nc3sc4c(c3C(=O)NCc3ccccc3)CCCC4)cc(=O)c2cc1C | i | i | i | i | i
CC/C(=N/N=C(\CC)c1ccccc1)c1ccccc1 | i | i | i | i | -46
Cc1ccc(OCc2cc(C(=O)N3CCN(c4ccccc4)CC3)no2)cc1C | i | i | i | i | i
O=C(CCCN=C1NS(=O)(=O)c2ccccc21)OCC(=O)c1ccccc1 | i | i | i | i | -30
O=C(O)CCn1c(-c2ccccn2)nc2ccccc21 | i | i | i | i | i
O=S(=O)(O)C1CCNCC1 | i | i | i | i | -49.2
CC(=O)N1CCCc2cc(S(=O)(=O)NCc3ccccc3Cl)ccc21 | i | i | i | i | i
CC(=O)Nc1ccc(S(=O)(=O)NCC(=O)OCC(=O)N2CCc3ccccc32)cc1 | i | i | i | i | i
CCC(=O)N(CC)c1nc(-c2ccc(OC)cc2)cs1 | 113 | i | i | i | -47
C/C(=N\OCC(=O)OCC(=O)N(Cc1ccccc1)C(C)(C)C)c1ccc2c(c1)OCO2 | i | i | i | i | -36
O=C(O)c1cccc(Nc2ccncc2[N+](=O)[O-])c1 | i | i | i | i | i
N#CCCN(Cc1cccnc1)S(=O)(=O)c1ccc2ccccc2c1 | i | i | i | i | -37
CCN(CC)c1nc2c(S(=O)(=O)c3ccc(C)cc3)nnn2c2ccsc12 | i | i | i | i | i
Cc1ccc(/C=N/N2CCN(c3ccc(Cl)cc3)CC2)o1 | i | i | i | i | -48
COC(=O)c1ccccc1NC(=S)NC(=O)C1CCCCC1 | i | i | i | i | -64.5
Cc1nn(C(C)C(=O)NCC2CCCO2)c(=O)c2c1sc1ccccc12 (stereo not drawn) | i | i | i | i | i
CC(C)(C)NC(=O)CN(Cc1ccco1)C(=O)CCC(=O)Nc1nccs1 | i | i | i | i | -31
SMILES | D1 agonist | D1 PAM | TRHR agonist | TRHR enhancer | D1 antag
COc1cc(OC)c(OC)cc1/C=C/c1nc2cc3ccccc3cc2c(=O)n1-c1ccc(Cl)cc1 | i | i | i | i | i
Cc1ccc(N2CC(NC(=O)c3ccco3)CC2=O)cc1C (stereo not drawn) | i | i | i | i | nt
COc1ccc(C2=NOC(C(=O)NCc3cccnc3)C2)cc1 (stereo not drawn) | i | i | i | i | i
CCNS(=O)(=O)c1ccc(NC(=O)Nc2ccccc2OC)cc1 | i | i | i | i | i
Cc1cccc(N2CCN(C(=S)Nc3ccc4nc(N5CCN(C)CC5)cc(C)c4c3)CC2C)c1 (stereo not drawn) | i | i | i | i | -73
CC(Oc1ccc2ccc(=O)oc2c1)C(=O)NC(Cc1c[nH]c2ccc(O)cc12)C(=O)O (stereo not drawn) | i | i | i | i | -87.4
CCCNC(=O)C(=O)NCC(c1ccc2c(c1)OCO2)N1CCOCC1 (stereo not drawn) | i | i | i | i | i
COC(=O)C1=C(C)N(Cc2ccco2)C(=O)N[C@H]1c1ccccc1 | i | i | i | i | -49
CNC(=O)c1cc(OCC(F)(F)F)ccc1OCC(F)(F)F | i | i | i | i | nt
Cn1cccc1/C=N/n1c(-c2ccc(Cl)cc2)n[nH]c1=S | i | i | i | i | i
CN(c1ccc(C(=O)N2CCCCC2)cc1)S(=O)(=O)c1ccccc1 | i | i | i | i | -36
CN(C)CCCN(C(=O)c1ccc(S(=O)(=O)N2CCc3ccccc32)cc1)c1nc2c(Cl)cccc2s1 | i | i | i | i | i
CCOC(=O)Cc1cc(-c2ccccc2)nc2ccc3ccccc3c12 | i | i | i | i | -36.0
O=C(Cn1c(=O)n(-c2ccccc2Cl)c(=O)c2sc3ccccc3c21)NC1CCCC1 | i | i | i | i | i
CC/C(=N\NC(=S)Nc1cccc(C)c1)c1ccccc1 | i | i | i | i | i
Cc1cccc(N(C2C=CS(=O)(=O)C2)S(=O)(=O)c2ccccc2)c1 (stereo not drawn) | i | i | i | i | -60
CCOc1ccccc1CNCc1ccc(F)cc1 | i | i | i | i | -31
C=CCSc1ncc(-c2ccccc2)cn1 | i | i | i | i | -30.7
O=C(Nc1ncn[nH]1)c1ccc(Cl)c(Cl)c1 | i | i | i | i | i
CCOC(=O)C1(N(CC)CC)Sc2cc(C)ccc2NC1=O (stereo not drawn) | i | i | i | i | i
COc1ccc2c(C(=O)c3ccc(C)cc3)n(CCCC(N)=O)[n+]([O-])c2c1 | i | i | i | i | i
CC1CCN(C(=O)c2cc3c(=O)n(C)c4ccccc4c3s2)CC1 | i | i | i | i | -31
O=C(COc1ccc(Nc2ccccc2)cc1)OCC(=O)N1CCCCC1 | i | i | i | i | -37
Cc1nc2c(-c3ccccc3)c(C)nn2c(C)c1CCC(=O)N1CCN(c2ccccc2)CC1 | i | i | i | i | i
Cc1cc2c(n1-c1ccc(C(=O)NCc3cccc(Br)c3)cc1)CCC(C)C2 (stereo not drawn) | i | i | i | i | -59.7
